The source of these data is PubChem BioAssay AID853 (Columbia University Molecular Screening Center, 2007).

The campaign covered roughly 47,000 compounds. About 200 (0.43%) were called active. Inconclusive results (about 1%) are left out.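 How the source made its calls: active means inhibition of aggregate fluorescence above about 70%, also judged a hit by eye on the cell image (limit read from the data, passing the limit was not always enough); inconclusive means no rule stated for this call; inactive means not judged a hit on image review.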 Many of the other results were omitted from the sample, so actives are more common in it than they were.

A short description of the assay: removal of polyQ htt aggregates in HeLa – imaging, HeLa Exon1htt(103Q)mCFP, confocal imaging, primary screen (AID 853).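 Further: cells exposed to compound for three days before fixation.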 Particulars: aggregate imaging, at 1.5 µM; fraction fluorescence in grains: measured here: aggregate grain fluorescence fraction, stronger effect = lower value; inhibition: stronger effect = higher value, zero = plate's median compound well.
Regarding `Cn1ccs/c1=N\S(=O)(=O)c1ccc(C(C)(C)C)cc1`, the fraction fluorescence in grains was 37.7 and the inhibition (commonly the relative decrease from the control value, in per cent) is 0.2% (inactive).
`CCOc1ccccc1C1NC(=O)NC(C)=C1C(=O)OCc1ccco1` (stereo unspecified): the fraction fluorescence in grains came to 36.7 and the inhibition was -10.5% (inactive).
On the same counts, the results for `Cc1cc(C(=O)Nc2ccccc2N2CCOCC2)c2ccccc2n1` are 9.37 and 47.3% (inactive).
The corresponding values for `CCOC(=O)C1CCN(Cc2coc3ccc(Cl)cc3c2=O)CC1` are 22.3 and -15.2% (inactive).
On to `O=c1[nH]c2c(c(=O)n1Cc1ccccc1)CCC2`, for which the fraction fluorescence in grains was 13.3 and the inhibition is 28.6% (inactive).
On the same counts, the results for `COC(=O)c1cccc(NC(=O)CSc2nc(C)cc(=O)[nH]2)c1` are 13.9 and 27.8% (inactive).
Regarding `CC(NC(=O)CSc1nc2c(cc1C#N)CN(C)CC2)c1ccccc1` (stereo unspecified), the fraction fluorescence in grains was determined as 10.8 and the inhibition is 73.3% (active).
The corresponding values for `COc1ccc(/C=C(\NC(=O)c2ccc(OC)c(OC)c2)C(=O)NCCc2c[nH]c3ccccc23)cc1` are 62.4 and -62.1% (inactive).
Turning to `CCCCNC(=O)OC(C)CNC(=O)OC` (stereo unspecified), the fraction fluorescence in grains is 23.8 and the inhibition was 25% (inactive).
On the same counts, the results for `C=CCn1c(CSc2nc3ccccc3s2)nnc1SCC(=O)NCc1ccco1` are 28.7 and 26.8% (inactive).
On the same counts, the results for `Clc1ccccc1-c1cc(COc2ccc3ccccc3c2)no1` are 33.9 and 11.8% (inactive).
On the same counts, the results for `CC(C)C[C@H](NC(=O)NCCc1ccc(Cl)cc1)C(=O)O` are 16.2 and 12.2% (inactive).
With `Cc1cccc2c(=O)n3c(nc12)CCCCC3`, the fraction fluorescence in grains is 18.2 and the inhibition was 11% (inactive).
Take `O=C(O)c1ccc(F)c(S(=O)(=O)Nc2ccccc2)c1`: the fraction fluorescence in grains was found to be 49.7 and the inhibition is -13.1% (inactive).
In the case of `COc1ccc(N(CC(=O)NC2CCCCC2)C(=O)CNC(=O)c2ccco2)c(OC)c1`, the fraction fluorescence in grains was determined as 22.1 and the inhibition is -26.1% (inactive).
`COc1ccc(C(=O)NCCc2ccc(S(N)(=O)=O)cc2)cc1OC`: the fraction fluorescence in grains worked out at 43.5 and the inhibition was -18.4% (inactive).
The corresponding values for `c1ccc(CSc2nnc(-c3ccco3)n2Cc2ccccc2)cc1` are 21.2 and -3.2% (inactive).
For `Cc1ccc2[nH]c3c(=O)n(Cc4ccccn4)cnc3c2c1`, the fraction fluorescence in grains is 21.3 and the inhibition is 46.1% (inactive).
With `Cn1c(NC(=O)c2ccc3c(c2)OCO3)cc(=O)n(C)c1=O`, the fraction fluorescence in grains came to 24.1 and the inhibition was 28.1% (inactive).
As for `CCN(CC)S(=O)(=O)c1ccc2c3c(cccc13)C(=O)S2`, the fraction fluorescence in grains worked out at 38.9 and the inhibition was -8.8% (inactive).
On to `O=C1/C(=C\Nc2ccccc2)CCN1c1ncccn1`, for which the fraction fluorescence in grains is 25.9 and the inhibition was 18.4% (inactive).
For the compound `Cc1c(CN2CCC(C)CC2)c(=O)n(-c2ccccc2)n1C`, the fraction fluorescence in grains worked out at 56.1 and the inhibition was -32.3% (inactive).
With `COc1ccc(C2C(C(C)=O)=C(O)C(=O)N2Cc2cccnc2)cc1` (stereo unspecified), the fraction fluorescence in grains was determined as 15.5 and the inhibition is 17.5% (inactive).
Regarding `COc1ccc(C(C#N)Nc2ccccc2C)cc1` (stereo unspecified), the fraction fluorescence in grains is 18 and the inhibition was 57.1% (inactive).
Regarding `O=C(Nc1cccc(NC(=O)c2ccco2)c1)c1cnccn1`, the fraction fluorescence in grains stood at 17.1 and the inhibition is 4% (inactive).
Consider `COc1cc(C)c(C(C)C)cc1S(=O)(=O)n1ccnc1`, for which the fraction fluorescence in grains turned out to be 38.5 and the inhibition is -120% (inactive).
Regarding `N=c1c2c(-c3ccccc3)c(-c3ccccc3)oc2ncn1Cc1ccco1`, the fraction fluorescence in grains is 39.1 and the inhibition is -27.2% (inactive).
Turning to `Cc1ccc(C2C(C#N)C(C#N)N3CCCN23)cc1` (stereo unspecified), the fraction fluorescence in grains stood at 23.7 and the inhibition is 40.7% (inactive).
Regarding `O=C(Nc1ncc2c(n1)-c1ccccc1OC2)c1ccc(Cl)cc1`, the fraction fluorescence in grains turned out to be 34.8 and the inhibition is 7.6% (inactive).
On the same counts, the results for `Cc1ccc(-c2nn(-c3ccccc3)cc2/C=N/NC(=O)c2ccc3c(c2)OCO3)cc1` are 34 and -12.7% (inactive).
On to `COc1cccc(N(CC(=O)NCCSc2ccccn2)S(C)(=O)=O)c1`, for which the fraction fluorescence in grains worked out at 32.4 and the inhibition was -38.8% (inactive).
With `CSCC[C@H](NC(=O)NCCc1ccc(F)cc1)C(=O)O`, the fraction fluorescence in grains is 15.6 and the inhibition is 18.4% (inactive).
On the same counts, the results for `CC(C)c1nc(N2CCOCC2)c(C#N)c2c1COC(C)(C)C2` are 31.9 and 13.4% (inactive).
As for `CCS(=O)(=O)n1nc(-c2ccccc2)nc1SCc1ccccc1`, the fraction fluorescence in grains amounted to 24.1 and the inhibition was -44.5% (inactive).
On the same counts, the results for `CCn1c(CNC(=O)c2ccccc2)nnc1SCC(=O)N1CCN(c2ccccc2)CC1` are 10.5 and 45.3% (inactive).
On the same counts, the results for `COCCN(C(=O)c1ccco1)c1nnc(-c2ccc(OC)cc2)s1` are 39.8 and -2.8% (inactive).
Regarding `Cc1c(NC(=O)c2cc(-c3ccc(Cl)s3)nc3ccccc23)c(=O)n(-c2ccccc2)n1C`, the fraction fluorescence in grains came out at 26.1 and the inhibition is 21.8% (inactive).
The corresponding values for `CCS(=O)(=O)N1CCN(C(=O)c2cccs2)CC1` are 32.5 and 27.2% (inactive).
On the same counts, the results for `O=C(O)c1ccc(NS(=O)(=O)c2cccc3nsnc23)cc1` are 5.36 and 70.5% (active).
The corresponding values for `CCCCCN1CC(O)=C(c2nc(-c3ccc(Cl)cc3)cs2)C1=N` are 36.3 and 8.6% (inactive).
Turning to `N#Cc1c(/N=C/N2CCCC2)oc(-c2ccccc2)c1-c1ccccc1`, the fraction fluorescence in grains was 60.3 and the inhibition is -70.7% (inactive).
In the case of `Cc1sc2nc(SCC(N)=O)n(C)c(=O)c2c1C`, the fraction fluorescence in grains is 18.7 and the inhibition is -1.9% (inactive).
The corresponding values for `Cc1nn(Cc2ccc(C(=O)N3N=C(C(F)F)CC3(O)C(F)F)cc2)c(C)c1[N+](=O)[O-]` (stereo unspecified) are 62.5 and -61% (inactive).
